Screens as filed in PubChem.
TGFb SMAD3 inh: inhibitors of TGF-b signaling | AID 588855 | 1.2% of 410,000 active | Potency, µM (top dose mostly 46.1 µM), without a hit: at the top dose activity, negative = inhibition, usual class: inhibitors | HepG2 CAGA-GFP TGF-b/SMAD3 reporter, GFP fluorescence, 18 h; TGF-beta stimulated, 500 pg/mL final; further: on the % scale 0 is the no-effect control and ±100 the full control effect; nearly all actives have a fitted effect of over 65% in size
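Smad-responsive CAGA-GFP expression was quantified in HEPG2 cells exposed to compounds and 500 pg/mL final TGF-beta for 18 h at 37 degrees C; unstimulated wells defined full inhibition.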
DT40 TDP1 CPT: growth inhibition of DT40 Tdp1-/-;hTDP1 cells with camptothecin (screen for TDP1 inhibitors) | chicken DT40 Tdp1-/-;hTDP1 cells + 20 nM CPT, ATP luminescence, 48 h | Potency, µM (doses to about 46.2 µM), for inactives: at the highest dose activity change, negative = growth inhibition, hits mostly inhibitors | 12% of 420,000 active | AID 686979; further: on the % scale 0 is the no-effect control and ±100 the full control effect; nearly all actives have a fitted effect of over 55% in size
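Cell growth measured by CellTiter-Glo luminescence after a minimum 48 h, 37 C compound exposure with 20 nM CPT in Tdp1-knockout DT40 cells stably expressing hTDP1, seeded 400/well; qHTS titration format.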
ATXN viability: reduces viability in counter-screen for ATXN expression inhibitors. Potency, µM (doses to about 56.7 µM), hits mostly cytotoxic. AID 651635. 0.49% of 400,000 active. S2 cells (HEK-293 line with an ATXN2-luciferase reporter) viability, CellTiter-Fluor protease fluorescence, 24 h; further: nearly all actives have a fitted effect of over 40% in size
HepG2 tox: kills HepG2 cells in TGF-b inhibitor counter-screen; 0.76% of 410,000 active; AID 588856; HepG2 CAGA-GFP viability, ATP luminescence, 18 h; Potency, µM (series often up to 46.1 µM), without a hit: at the top dose activity change, negative = cytotoxicity, hits mostly cytotoxic
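CellTiter-Glo luminescence gave cytotoxicity after 18 hours at 37 degrees C. The cells were HepG2 CAGA-GFP in 1% FBS DMEM, stimulated with 500 pg/mL TGF-beta after compound addition. %Activity was normalised to no-cell wells (complete cell-killing) and DMSO (no toxicity), and curves were fitted and classified.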
TDP1 cell noCPT: qHTS for Inhibitors of human tyrosyl-DNA phosphodiesterase 1 (TDP1): qHTS in cells in absence of CPT; Potency, µM (titrated, usually from 46.2 µM), inactives show at the highest dose activity change, negative = growth inhibition, actives largely listed as inhibitors; 15% of 420,000 active; DT40 Tdp1-/- hTDP1 cells, no CPT, ATP luminescence, 48 h; further: on the % scale 0 is the no-effect control and ±100 the full control effect; nearly all actives have a fitted effect of over 55% in size
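Chicken DT40 Tdp1-/- cells stably complemented with human TDP1 were seeded at 400 cells/well with DMSO in place of 20 nM camptothecin. After compound pinning, cells grew at least 48 hr at 37 °C; viability read by CellTiter-Glo luminescence.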
ATXN2 expr inh: reduces ATXN2 reporter expression in HEK-293 cells | HEK-293 ATXN2-luciferase reporter, luminescence, 24 h | Potency, µM (series often up to 57 µM), for inactives: at the highest dose activity change, negative = inhibition, hits mostly inhibitors | 0.72% of 360,000 active | AID 1745845; further: on the % scale 0 is the no-effect control and ±100 the full control effect; nearly all actives have a fitted effect of over 55% in size
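qHTS (up to 57 uM final) was run with 24 h compound exposure of reporter cells at 37 °C. Each well was multiplexed: SteadyGlo luminescence measured ATXN2-luciferase expression after a fluorogenic Gly-Phe-AFC viability readout (25 uM final).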
* hit, by the source's call; i = inactive; ? = inconclusive; . = no result shown; ! = a repeat was not active; [ ] = remark or other dose. A selection: hits, their analogues and other compounds. The true share with any hit is near 17%. The call rests on the fitted dose curve; in most records, active means well fitted curve in the direction sought with a large enough effect; inconclusive means small, poorly fitted or top-dose-only effect, or another doubt; inactive means no such curve, though single readings can be large; an effect the other way counts as inactive or inconclusive. Potency means the concentration at half of the fitted maximal effect.

SMILES	TGFb SMAD3 inh	DT40 TDP1 CPT	ATXN viability	HepG2 tox	TDP1 cell noCPT	ATXN2 expr inh
COc1cccc(NC(=S)NC2CC(C)CC(C)(C)C2)c1 (stereo unspecified)	?	21µM*	?	-77%	23µM*	.
COc1ccc(Cl)cc1C(=O)NCCS(=O)(=O)N1CCN(c2ccccc2OC)CC1	?	?	.	-21%	18µM*	.
O=C(NC1CCCC1)c1cccc(S(=O)(=O)N2CCCCC2)c1	-2%	-8%	i	3%	-24%	7%
COc1ccc(CNS(=O)(=O)NCc2ccccc2F)cc1	0%	17%	i	-24%	0%	12%
CC(Oc1ccc(Cl)cc1)C(=O)Nc1sccc1C(N)=O (stereo unspecified)	?	?	.	0%	16µM*	-3%
O=C(NCCOc1ccccc1)c1cc(C(=O)NCCOc2ccccc2)cc([N+](=O)[O-])c1	?	?	i	-2%	18µM*	-21%
CCOc1cc(CNCCN2CCOCC2)ccc1OCc1ccccc1Cl	5%	?	?	-20%	18µM*	-33%
O=c1[nH]c(CSc2nc3ccccc3[nH]2)nc2c1cnn2-c1ccccc1	-2%	26µM*	?	-41%	21µM*	?
CCc1nc2ccccc2c(C(=O)OCC(=O)Nc2ccc(S(=O)(=O)N3CCOCC3)cc2)c1C	?	14µM*	i	-3%	?	-23%
Cc1ccc(C)c(Nc2cc(C)nc(-c3ccccc3O)n2)c1	?	6.5µM*	i	-10%	5.8µM*	-19%
CN(CC(=O)Nc1ccc(N2CCOCC2)cc1)CC(=O)Nc1ccc(Cl)cc1[N+](=O)[O-]	-1%	?	i	-17%	26µM*	-9%
CN(C(=O)c1cnn(-c2ncc3c(n2)-c2ccccc2CCC3)c1C1CC1)C1CCOC1 (stereo unspecified)	.	7%	i	.	-19%	.
O=C(CNC(=O)c1ccco1)Nc1ccncc1	5%	-7%	i	0%	-1%	-7%
Cc1nn(-c2ccccc2)c(Cl)c1/C=N/NC(N)=O	17%	2%	i	-29%	-12%	10%
COc1ccccc1NC(=O)c1sc2ncn(Cc3ccccc3Cl)c(=O)c2c1C	-7%	-5%	.	4%	?	.
N#C/C(=C\c1ccc(OCc2ccc(Cl)cc2Cl)cc1)c1nc2ccccc2[nH]1	-13%	16µM*	.	-12%	21µM*	.
C=CCn1c(NCCO)nc2sc3c(c2c1=O)CCC3	-2%	11%	i	-5%	-2%	6%
Cc1cc(C(=O)Nc2c(F)cc(F)cc2Br)cs1	-6%	?	i	-2%	1%	2%
C1=CN2CC=Cc3cc(/C=C/c4ccnc5ccccc45)cc(c32)C1	125%	10µM*	.	-20%	7.1µM*	.
COc1ccc(NC(=O)c2c(NCc3cccc(F)c3)sc3c2CCC3)c(OC)c1	-19%	13µM*	.	-34%	10µM*	?
c1ccc(CNc2nc3ccccc3c3nc(-c4ccccc4)nn23)cc1	?	?	i	1%	2.6µM*	1%
Cc1cc(OCC(=O)NCc2ccccn2)c2c(C)cc(=O)oc2c1	12%	7%	i	-2%	0%	8%
COc1cc2c(cc1[N+](=O)[O-])-c1ccccc1C2	18%	-15%	i	-3%	-13%	7%
Clc1ccc(C2=Nc3cc(Cl)ccc3OC2)cc1	-18%	?	i	-14%	?	.
O=S(=O)(Nc1cccc(Cl)c1)c1ccc2[nH]c3c(c2c1)CCCCCC3	11µM*	16µM*	.	20µM*	?	?
SMILES	TGFb SMAD3 inh	DT40 TDP1 CPT	ATXN viability	HepG2 tox	TDP1 cell noCPT	ATXN2 expr inh
N#Cc1ccc(NC(=S)N2CCC3CC2c2cc(-c4ccc5c(c4)OCO5)ccc23)cc1 (stereo unspecified)	?	?	i	-22%	?	-4%
Cc1ccsc1C(=O)N1CCC1(C)C(=O)NS(=O)(=O)c1ccccc1C(F)(F)F (stereo unspecified)	-2%	3%	i	-5%	1%	16%
CC(C)c1c(C(=O)N/N=C/c2ccc(OCc3ccccc3)cc2)nnn1-c1nonc1N	-14%	?	i	-29%	?	7%
O=C(O)Cn1c(SCCOc2ccccc2)nc2ccccc21	0%	-3%	?	3%	-20%	6%
O=C1c2cccc3cccc(c23)C(=O)N1CCN1CCN(CC(O)COCc2ccc(Cl)cc2)CC1 (stereo unspecified)	14µM*	8.2µM*	?	13µM*	15µM*	?
Cc1cncn1CCc1nc2c3ccccc3nc(SCC(=O)Nc3cccc(Cl)c3)n2n1	?	18µM*	16µM*	-34%	7.3µM*	25µM*
O=C(c1cc(-c2ccc(O)cc2)on1)N1CCN(c2ccccc2)CC1	-3%	18µM*!	?	-23%	?	18%
COCCc1ccccn1	.	.	i	.	.	17%
CCN(CC)c1ccc(C2Nc3ccccc3-c3cc(C)nn32)cc1 (stereo unspecified)	?	-25%	i	-31%	-24%	-5%
COc1cc(/C=C/C(=O)O)cc(OC)c1O	14%	5%	i	-24%	6%	7%
CCc1ccc(NC(=O)C2CCN(S(=O)(=O)c3cccc(-c4noc(C)n4)c3)CC2)cc1	-35%	21µM*	?	-18%	15µM*	?
O=S(=O)(c1ccc2nc(Nc3ccc(F)cc3)ccc2c1)N1CCCC1	11%	7%	i	7%	-26%	4%
CCCCC(=O)N(C)c1c(CC)nc2c(OCc3cccc(Cl)c3)cccn12	4%	?	?	-8%	23µM*	?
CSc1ccc(C2c3c(oc4cc(C)cc(C)c4c3=O)C(=O)N2Cc2ccco2)cc1 (stereo unspecified)	13%	-2%	i	0%	-2%	0%
CC1CC(NC(=O)c2c(O)nc3sccn3c2=O)CC(C)(C)C1 (stereo unspecified)	8%	?	?	4%	?	-10%
O=C(NNC(=O)c1cc(-c2ccccc2)nc2ccccc12)Nc1cccc(Cl)c1	?	?	?	-34%	21µM*	-26%
CCOC(=O)C1CCCN(C(=O)c2ccc3c(c2)N(C)C(=O)/C(=C/c2ccccc2Cl)S3)C1 (stereo unspecified)	?	?	i	-16%	18µM*	-30%
C=CCNC(=S)NNC(=O)COc1ccc2cc(Br)ccc2c1	-11%	?	i	-15%	8.2µM*	30%
